In PubChem BioAssay (EPA / NIEHS) one finds AC50 and outcome data, which are given here for four molecules.

Holding throughout (details): mRNA level, 48 h; actives raise or lower the signal
Read-out in experiment [1]: Insulin-like growth factor-binding protein 1 (IGFBP1), IGFBP1 (gene 3484)
Put plainly: LTEA_HepaRG_IGFBP1: Life Technologies and Expression Analysis (LTEA) Assay for Insulin-like growth factor-binding protein 1 (IGFBP1) using HepaRG (AID 2283508). An outline of the steps: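 Read-out is qRT-PCR transcript level normalized to three housekeeping genes, fitted in both directions against 0.5% DMSO. Differentiated HepaRG cells received eight half-log concentrations (top 100 uM) in duplicate for 48 h in serum-free induction medium.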

Read-out in experiment [2]: Interleukin 6 (IL6), IL6 (gene 3569)
As to the kind of experiment: LTEA_HepaRG_IL6: Life Technologies and Expression Analysis (LTEA) Assay for Interleukin 6 (IL6) using HepaRG (AID 2283509). An outline of the steps: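 Changes in IL6 mRNA, up or down relative to 0.5% DMSO controls, were derived from concentration-response curves in human HepaRG cells treated for 48 h at up to 100 uM, with ACTB, GAPDH and POLR2A as normalizers.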

Read-out in experiment [3]: Interleukin 6 Receptor (IL6R), IL6R (gene 3570)
Put plainly: LTEA_HepaRG_IL6R: Life Technologies and Expression Analysis (LTEA) Assay for Interleukin 6 Receptor (IL6R) using HepaRG (AID 2283510). The gist of the method: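 In this HepaRG screen, test chemicals act on cells for 48 h at up to 100 uM (eight half-log points, duplicate wells). IL6R expression is quantified by qRT-PCR after normalization to ACTB, GAPDH and POLR2A, with DMSO as baseline.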

Read-out in experiment [4]: Potassium channel subfamily K member 1 (KCNK1), KCNK1 (gene 3775)
Put plainly: LTEA_HepaRG_KCNK1: Life Technologies and Expression Analysis (LTEA) Assay for Potassium channel subfamily K member 1 (KCNK1) using HepaRG (AID 2283511). An outline of the steps: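 Human HepaRG cultures receive test chemicals for 48 h in 0.5% DMSO, top concentration 100 uM with half-log dilutions. Induction or suppression of KCNK1 mRNA relative to DMSO is derived by bidirectional fitting of qRT-PCR data.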

Read-out in experiment [5]: Keratin 19 (KRT19), KRT19 (gene 3880)
Put plainly: LTEA_HepaRG_KRT19: Life Technologies and Expression Analysis (LTEA) Assay for Keratin 19 (KRT19) using HepaRG (AID 2283512). An outline of the steps:
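KRT19 transcript measured by TaqMan qRT-PCR, referenced to three housekeeping genes, after HepaRG cells received test chemicals for 48 h. Eight half-log concentrations, top 100 uM, 0.5% DMSO vehicle; increases and decreases both fitted.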

Read-out in experiment [6]: JUN Transcription Factor, JUN (gene 3725)
Put plainly: LTEA_HepaRG_JUN: Life Technologies and Expression Analysis (LTEA) Assay for JUN Transcription Factor using HepaRG (AID 2283513). The gist of the method: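 Gene-expression endpoint: JUN mRNA (qRT-PCR, normalized to three reference genes) in HepaRG cultures treated 48 h with chemicals, duplicate wells, 100 uM maximum with half-log dilutions; bidirectional fitting relative to 0.5% DMSO.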

Read-out in experiment [7]: Lipase C (LIPC), LIPC (gene 3990)
As to the kind of experiment: LTEA_HepaRG_LIPC: Life Technologies and Expression Analysis (LTEA) Assay for Lipase C (LIPC) using HepaRG (AID 2283514). An outline of the steps: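 In this multiplexed gene-expression screen, human HepaRG cultures received test chemicals for 48 h across eight concentrations with 100 uM highest, in duplicate. Values reflect LIPC mRNA induction or suppression versus DMSO vehicle, from normalized qRT-PCR.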

Read-out in experiment [8]: MicroRNA 122 (MIR122), gene 406906
Put plainly: LTEA_HepaRG_MIR122: Life Technologies and Expression Analysis (LTEA) Assay for MicroRNA 122 (MIR122) using HepaRG (AID 2283516). Further: the transcript read is the microRNA miR-122. An outline of the steps: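 Changes in transcript abundance, up or down relative to 0.5% DMSO vehicle, were scored after 48 h chemical treatment of HepaRG cells (maximum 100 uM). Quantification used TaqMan qRT-PCR normalized to housekeeping genes.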

Read-out in experiment [9]: matrix metalloproteinase-10 (MMP10), MMP10 (gene 4319)
As to the kind of experiment: LTEA_HepaRG_MMP10: Life Technologies and Expression Analysis (LTEA) Assay for matrix metalloproteinase-10 (MMP10) using HepaRG (AID 2283517). The gist of the method:
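In differentiated HepaRG cultures kept in 0.5% DMSO, test chemicals act for 48 h over an eight-point range with a top dose of 100 uM. Expression is then quantified by TaqMan RT-PCR against ACTB, GAPDH and POLR2A.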

Read-out in the next experiment: MYC, MYC (gene 4609)
As to the kind of experiment: LTEA_HepaRG_MYC: Life Technologies and Expression Analysis (LTEA) Assay for MYC using HepaRG (AID 2283518). The gist of the method:
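MYC transcript changes, up or down relative to 0.5% DMSO, from TaqMan qRT-PCR normalized to three housekeeping genes. Human HepaRG cultures received chemicals for 48 h at eight half-log concentrations up to 100 uM, in duplicate.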

Read-out in experiment [10]: matrix metalloproteinase-3 (MMP3), MMP3 (gene 4314)
As to the kind of experiment: LTEA_HepaRG_MMP3: Life Technologies and Expression Analysis (LTEA) Assay for matrix metalloproteinase-3 (MMP3) using HepaRG (AID 2283519). An outline of the steps:
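Human liver HepaRG cultures received chemicals (top concentration 100 uM, 0.5% DMSO) for 48 h in duplicate. MMP3 mRNA induction or loss was then assessed via TaqMan qRT-PCR with housekeeping-gene normalisation.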

Read-out in experiment [11]: Paternally Expressed 10 (PEG10), PEG10 (gene 23089)
As to the kind of experiment: LTEA_HepaRG_PEG10: Life Technologies and Expression Analysis (LTEA) Assay for Paternally Expressed 10 (PEG10) using HepaRG (AID 2283520). An outline of the steps: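 After 48 h exposure of differentiated HepaRG cells (0.5% DMSO vehicle, eight concentrations up to 100 uM, duplicates), PEG10 mRNA was measured by TaqMan qRT-PCR. Values were normalised to endogenous control genes and analysed bidirectionally against vehicle.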

Read-out in experiment [12]: Nuclear factor NF-kappa-B p105 subunit (Homo sapiens) (UniProt P19838)
As to the kind of experiment: LTEA_HepaRG_NFKB1: Life Technologies and Expression Analysis (LTEA) Assay for Nuclear Factor Kappa B Subunit 1 (NFKB1) using HepaRG (AID 2283521).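 Further: TaqMan qRT-PCR transcript normalised to ACTB GAPDH and POLR2A housekeeping genes.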 An outline of the steps:
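Differentiated human HepaRG cells in serum-free induction medium with 0.5% DMSO were exposed for 48 h to eight half-log concentrations, top 100 uM, in duplicate. NFKB1 mRNA measured by Fluidigm TaqMan qRT-PCR, normalised to ACTB, GAPDH and POLR2A; bidirectional fit versus DMSO.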

Read-out in experiment [13]: Protein phosphatase 2A (PPP2R4), PTPA (gene 5524)
Put plainly: LTEA_HepaRG_PPP2R4: Life Technologies and Expression Analysis (LTEA) Assay for Protein phosphatase 2A (PPP2R4) using HepaRG (AID 2283522). The gist of the method: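 Using HepaRG cultures maintained in 0.5% DMSO, chemicals are tested 48 h at up to 100 uM in duplicate. Induction or suppression of PPP2R4 mRNA, measured by qRT-PCR, is fitted bidirectionally against the vehicle baseline.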

Read-out in experiment [14]: Phosphatase and tensin (PTEN), PTEN (gene 5728)
As to the kind of experiment: LTEA_HepaRG_PTEN: Life Technologies and Expression Analysis (LTEA) Assay for Phosphatase and tensin (PTEN) using HepaRG (AID 2283523). An outline of the steps:
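Expression of PTEN is quantified in the human liver line HepaRG following two days of dosing (top concentration 100 uM, half-log dilutions, 0.5% DMSO). Values derive from bidirectional curve fitting relative to DMSO controls.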

Read-out in experiment [15]: solute carrier (SLC22A1), SLC22A1 (gene 6580)
Put plainly: LTEA_HepaRG_SLC22A1: Life Technologies and Expression Analysis (LTEA) Assay for solute carrier (SLC22A1) using HepaRG (AID 2283524). The gist of the method:
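Transcript induction or suppression of SLC22A1 in human HepaRG cultures is scored after 48 h chemical treatment, with DMSO (0.5%) as baseline for bidirectional fitting. Concentrations span eight half-log points topping at 100 uM.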

Read-out in experiment [16]: Pyruvate Dehydrogenase Kinase 4 (PDK4), PDK4 (gene 5166)
Put plainly: LTEA_HepaRG_PDK4: Life Technologies and Expression Analysis (LTEA) Assay for Pyruvate Dehydrogenase Kinase 4 (PDK4) using HepaRG (AID 2283525). The gist of the method:
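Eight-point, half-log concentration series (max 100 uM, 0.5% DMSO) applied to differentiated HepaRG cells for 48 h in duplicate. Endpoint: PDK4 mRNA induction or repression by qRT-PCR against DMSO baseline.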

Read-out in experiment [17]: NAD(P)H dehydrogenase [quinone] 1 (NQO1), NQO1 (gene 1728)
Put plainly: LTEA_HepaRG_NQO1: Life Technologies and Expression Analysis (LTEA) Assay for NAD(P)H dehydrogenase [quinone] 1 (NQO1) using HepaRG (AID 2283526). The gist of the method:
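In this assay, gene expression is read by qRT-PCR after 48 h exposure of HepaRG cells to eight concentrations (max 100 uM, half-log) in 0.5% DMSO. Each chemical runs in duplicate, and activity is scored relative to vehicle.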

Read-out in experiment [18]: Nuclear factor erythroid 2-related factor 2 (Homo sapiens) (UniProt Q16236)
As to the kind of experiment: LTEA_HepaRG_NFE2L2: Life Technologies and Expression Analysis (LTEA) Assay for Nuclear factor erythroid 2-related factor 2 (NFE2L2) Transcription Factor using HepaRG (AID 2283527).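 Further: TaqMan qRT-PCR transcript level normalised to ACTB GAPDH and POLR2A housekeeping genes.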 An outline of the steps: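 Human liver HepaRG line treated in duplicate for 48 h with an eight-point series topping at 100 uM. Gene expression of NFE2L2 by qRT-PCR, bidirectionally fitted against the vehicle control.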

Read-out in experiment [19]: Lipoprotein lipase (LPL), LPL (gene 4023)
Put plainly: LTEA_HepaRG_LPL: Life Technologies and Expression Analysis (LTEA) Assay for Lipoprotein lipase (LPL) using HepaRG (AID 2283515). The gist of the method: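 Concentration-response testing used half-log steps from 100 uM in 0.5% DMSO on human HepaRG cells, 48 h, duplicate wells. Phenobarbital 1 mM served as induction control; LPL mRNA was normalized to ACTB, GAPDH, POLR2A.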

Calls of active or inactive are those of the source. How the source made its calls: active means hit-call score of the fitted dose curve at least 0.9, where 1 is the maximum; inactive means score below 0.9.

Sequence of Nuclear factor erythroid 2-related factor 2 (Homo sapiens) (Q16236 whole entry, looked up): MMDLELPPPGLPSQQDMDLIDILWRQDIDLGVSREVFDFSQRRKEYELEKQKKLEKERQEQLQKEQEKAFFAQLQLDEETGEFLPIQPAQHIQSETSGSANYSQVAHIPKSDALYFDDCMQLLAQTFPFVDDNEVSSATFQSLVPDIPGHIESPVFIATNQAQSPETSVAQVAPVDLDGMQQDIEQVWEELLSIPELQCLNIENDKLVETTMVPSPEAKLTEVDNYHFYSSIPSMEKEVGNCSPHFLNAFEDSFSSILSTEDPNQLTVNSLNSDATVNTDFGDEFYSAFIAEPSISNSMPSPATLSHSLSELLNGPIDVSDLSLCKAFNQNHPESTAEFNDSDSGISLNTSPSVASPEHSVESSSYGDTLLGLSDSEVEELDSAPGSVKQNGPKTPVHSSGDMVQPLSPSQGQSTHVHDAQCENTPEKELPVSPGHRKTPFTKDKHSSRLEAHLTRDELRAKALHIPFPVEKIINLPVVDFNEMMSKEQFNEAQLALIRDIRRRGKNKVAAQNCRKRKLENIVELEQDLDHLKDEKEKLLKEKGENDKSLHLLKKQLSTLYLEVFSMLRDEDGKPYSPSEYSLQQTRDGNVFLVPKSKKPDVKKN
Sequence of Nuclear factor NF-kappa-B p105 subunit (Homo sapiens) (P19838 whole entry, looked up): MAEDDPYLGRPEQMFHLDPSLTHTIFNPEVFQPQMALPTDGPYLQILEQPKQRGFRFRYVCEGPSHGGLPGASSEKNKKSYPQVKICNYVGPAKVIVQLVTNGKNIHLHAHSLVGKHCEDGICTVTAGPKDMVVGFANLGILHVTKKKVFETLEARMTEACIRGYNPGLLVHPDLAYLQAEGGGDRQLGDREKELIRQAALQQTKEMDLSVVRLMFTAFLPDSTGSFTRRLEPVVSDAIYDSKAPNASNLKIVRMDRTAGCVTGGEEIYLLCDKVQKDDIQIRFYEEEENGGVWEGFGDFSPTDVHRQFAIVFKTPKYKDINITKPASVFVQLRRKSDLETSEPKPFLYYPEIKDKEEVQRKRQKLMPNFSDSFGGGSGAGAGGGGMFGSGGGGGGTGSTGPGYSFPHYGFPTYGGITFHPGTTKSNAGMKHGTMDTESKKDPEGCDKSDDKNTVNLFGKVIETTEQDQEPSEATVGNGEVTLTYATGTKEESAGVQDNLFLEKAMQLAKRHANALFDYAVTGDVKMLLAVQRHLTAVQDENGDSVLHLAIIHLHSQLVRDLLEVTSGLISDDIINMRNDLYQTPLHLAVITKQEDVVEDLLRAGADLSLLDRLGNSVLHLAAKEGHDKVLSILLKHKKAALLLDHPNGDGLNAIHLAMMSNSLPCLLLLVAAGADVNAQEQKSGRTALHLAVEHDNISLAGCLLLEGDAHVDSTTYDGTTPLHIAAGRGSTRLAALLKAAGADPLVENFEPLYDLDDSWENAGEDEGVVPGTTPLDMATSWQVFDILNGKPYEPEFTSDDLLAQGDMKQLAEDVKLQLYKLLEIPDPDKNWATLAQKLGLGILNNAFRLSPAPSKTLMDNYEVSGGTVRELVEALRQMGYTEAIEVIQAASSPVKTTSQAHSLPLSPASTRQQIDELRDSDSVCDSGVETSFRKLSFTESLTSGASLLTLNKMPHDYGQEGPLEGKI

Take `CCc1cccc(CC)c1N(COC)C(=O)CCl`: the figures for the AC50 in experiment [1] and in [16] were 32.1 µM (active) and 28.9 µM (active), respectively. Moreover, the result in experiment [2], in experiment [3], in [4], in experiment [5], in experiment [6] and in experiment [7] was inactive. Moreover, the outcome was “inactive” in experiment [8]; “inactive” in [9]; “inactive” with MYC, MYC (gene 4609); “inactive” in experiment [10]; “inactive” in [11]; “inactive” in experiment [12]. Besides, the call in experiment [13], in [14], in experiment [15], in [17] and in [18] was inactive.

Turning to `CN1COCN(Cc2cnc(Cl)s2)C1=N[N+](=O)[O-]`, the molecule was called inactive in experiment [1], in experiment [2], in experiment [3], in [4], in experiment [5] and in [6]. Further, the outcome was “inactive” in [7]; “inactive” in [19]; “inactive” in experiment [8]; “inactive” in [9]; “inactive” with MYC, MYC (gene 4609); “inactive” in experiment [10]. Moreover, the molecule was called inactive in experiment [11], in experiment [13], in experiment [14], in experiment [15], in experiment [16] and in experiment [17]. Moreover, the result in experiment [18] was inactive.

For `CC(Oc1cccc(Cl)c1)C(=O)O` (centres undefined), the call in experiment [1], in [2], in experiment [3], in [4], in [5] and in experiment [6] was inactive. Moreover, the outcome in experiment [7] is “inactive”; in experiment [8], “inactive”; in [9] it was “inactive”; with MYC, MYC (gene 4609) it was “inactive”; in [10] it was “inactive”; in [11], “inactive”. Further, the outcome in [13], in experiment [15], in experiment [16], in experiment [17] and in experiment [18] was inactive.

On to `CNC(=O)ON=C(SC)C(=O)N(C)C`, for which the call in [1], in experiment [2], in [3], in experiment [4], in experiment [5] and in experiment [6] was inactive. The outcome in [7] is “inactive”; in experiment [8], “inactive”; in [9] it was “inactive”; with MYC, MYC (gene 4609) it was “inactive”; in [10], “inactive”; in experiment [11], “inactive”. Moreover, the molecule was classed as inactive in [13], in [14], in [15], in [16], in experiment [17] and in experiment [18]. Moreover, in experiment [19], the AC50 is 0.289 µM (active).

Broadly, the AC50 is the concentration at which the activity in the assay is half-maximal.
